Out of some 21,000 compounds screened, about 110 (0.52%) were called active. What follows is part of a selection rich in actives, with near analogues and random picks from the rest. Values without a mark were called inactive.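 The calls were made as follows: active = most replicate scores above 10, or exactly half above 10 with mean activity above 10; inconclusive = mean activity below 10 while half the replicates exceed 10; inactive = most replicate scores below 10.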
Test: caspase activation in A1-primed MEFs – cell-based, CaspaseGlo luminescence, A1 inhibitor project, primary screen (AID 2241);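 also: effector caspase 3 and 7 activity cleaving a DEVD luciferin substrate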
Conditions: MEF A1-2A-BIM cells, caspase-Glo luminescence, 3 h; active compounds read high; percent of clofoctol signal, DMSO as zero; concentration not given here

First: CCOC(=O)c1cn(CC)c2cc(F)c(F)cc2c1=O
Second: CCOC(=O)c1cc(=O)c2ccc(OCc3ccccc3)cc2o1
The caspase activation of the first is higher: 0.158% for the first, -1.74% for the second.

Going from `O=C(NCc1ccccc1Cl)C1=CSCCO1` to `O=C(CC1SC(=NC2CC3C=CC2C3)NC1=O)Nc1ccccc1Cl` (stereo unspecified), the caspase activation rises from -0.087% to 0.103%.

First: C[C@@H]1CN([C@@H](C)CO)C(=O)c2cc(NS(=O)(=O)c3ccccc3)ccc2O[C@H]1CN(C)S(=O)(=O)c1ccc(Cl)cc1
Second: COc1ccc(S(=O)(=O)Nc2ccc3c(c2)C(=O)N([C@H](C)CO)C[C@H](C)[C@H](CN(C)S(=O)(=O)c2ccc(Cl)cc2)O3)cc1
The caspase activation of the first is higher: 0.207% for the first, 0.103% for the second.

First: COc1ccc(NC(=O)Nc2ccc3c(c2)C(=O)N([C@@H](C)CO)C[C@H](C)[C@@H](CN(C)C(=O)NC2CCCCC2)O3)cc1
Second: C[C@@H]1CN([C@H](C)CO)C(=O)c2cc(NC(=O)NC3CCCCC3)ccc2O[C@H]1CN(C)S(C)(=O)=O
The caspase activation of the first is lower: -0.437% for the first, 0.129% for the second.

First: Cc1ccc(S(=O)(=O)c2no[n+]([O-])c2S(=O)(=O)c2ccc(C)cc2)cc1
Second: Cc1ccc(S(=O)(=O)N(CC(=O)Nc2cccnc2)c2cc(C)cc(C)c2)cc1
The caspase activation of the first is lower: -3.56% for the first, 0.203% for the second.

Going from `CCC(CC)NC(=O)C1c2ccccc2Oc2ccccc21` to `CCC(=O)c1ccc(OC(=O)C2c3ccccc3Oc3ccccc32)cc1`, the caspase activation falls from 0.418% to -0.0959%.

Compared with `Cc1noc(C)c1S(=O)(=O)Nc1ccc2c(c1)C(=O)N([C@@H](C)CO)C[C@H](C)[C@H](CN(C)C(=O)Nc1ccc(C(F)(F)F)cc1)O2`, `COc1ccc(NC(=O)N(C)C[C@H]2Oc3ccc(NS(=O)(=O)c4cccs4)cc3C(=O)N([C@@H](C)CO)C[C@H]2C)cc1` is higher in caspase activation: -0.257% for the first, 0.747% for the second.

Going from `Cc1ccc(-n2c(C)nc3sc4c(c3c2=O)CCC4)cc1` to `Cc1ccc(NC(N)=O)cc1`, the caspase activation falls from 0.54% to -0.167%.

Compared with `CC(=O)Oc1ccc2occ(C(=O)c3cc4ccccc4o3)c2c1`, `CCCOC(=O)c1cc2ccccc2oc1=O` is higher in caspase activation: -5.48% for the first, -1.82% for the second.

First: O=C(Nc1ccc(Cl)cc1)Nc1ccc(N2CCN(c3ncccc3C(F)(F)F)CC2)nc1
Second: Cc1nc(C2COc3ccccc3O2)ncc1S(=O)(=O)c1ccc(Cl)cc1 (stereo unspecified)
The caspase activation of the first is higher: -0.335% for the first, -0.851% for the second.

Going from `Cc1cccc(NC(=O)C2C3CC/C=C\CCC32)c1` (stereo unspecified) to `Cn1c(C(=O)NC2CCCC2)cc2oc3ccccc3c21`, the caspase activation falls from 1.35% to -1.2%.

`CN1C(=O)C(Cc2ccccc2)(Cc2ccccc2)c2ccccc21` and `O=C(c1cccc(Cl)c1)N(Cc1ccccc1)Cc1ccccc1` are the same in caspase activation: -0.527% for the first, -0.527% for the second.

Going from `C=CCn1c2ccccc2c2nnc(SCCCC(=O)c3ccc(F)cc3)nc21` to `C=CCn1c(SCc2nnc(SCC(=O)c3ccc(Cl)cc3)o2)nnc1-c1ccccc1`, the caspase activation rises from -0.988% to 0.865%.

Going from `CNC(=O)CSc1nc2ccccc2[nH]1` to `O=C(CSc1nc2ccccc2o1)Nc1ccccn1`, the caspase activation falls from 0.45% to -3.01%.

First: C[C@H]1CN([C@@H](C)CO)C(=O)c2cc(NC(=O)CCC(F)(F)F)ccc2O[C@H]1CN(C)Cc1ccc(C(=O)O)cc1
Second: COc1ccc(CN(C)C[C@@H]2Oc3ccc(NC(=O)Nc4cccc5ccccc45)cc3C(=O)N([C@H](C)CO)C[C@H]2C)cc1
The caspase activation of the first is higher: 0.236% for the first, -0.083% for the second.

Going from `COc1ccc(-c2nn(C)c3ccccc23)cc1` to `CCCCn1c2ccccc2c2nc3ccccc3nc21`, the caspase activation rises from -6.81% to -1.06%.

Going from `C=CCn1c(SC)nnc1-c1ccc(OC)c(OC)c1` to `COc1cc2c(cc1OC)C1CN3CCc4cc(OC)c(OC)cc4C3CN1CC2` (stereo unspecified), the caspase activation falls from 0.905% to -0.199%.

First: CCc1nnc(NC(=O)c2cc(S(=O)(=O)N3CCc4ccccc43)cn2C)s1
Second: NC(=O)N1CCc2ccccc21
The caspase activation of the first is higher: 1.26% for the first, 0.412% for the second.

First: O=C(CC(=O)c1ccccc1O)c1ccccc1
Second: CCC(=O)Nc1ccccc1C(=O)Nc1ccccc1
The caspase activation of the first is lower: -2.59% for the first, 0.303% for the second.

Going from `C[C@@H]1CN([C@H](C)CO)C(=O)c2cc(NC(=O)c3ccncc3)ccc2O[C@H]1CN(C)Cc1ccc(Oc2ccccc2)cc1` to `C[C@@H]1CN([C@H](C)CO)C(=O)c2cc(NS(=O)(=O)c3ccc(F)cc3)ccc2O[C@@H]1CN(C)C(=O)Nc1cccc2ccccc12`, the caspase activation rises from -0.569% to -0.274%.

Compared with `CC(=O)Nc1ccc(S(=O)(=O)CCO)cc1`, `CCc1ccc(NC(=O)CN(C)S(=O)(=O)c2cc(Br)cnc2N)cc1` is lower in caspase activation: 2.64% for the first, -0.325% for the second.

Compared with `COc1ccc(S(=O)(=O)Nc2ccc3c(c2)C(=O)N([C@H](C)CO)C[C@@H](C)[C@H](CN(C)C(=O)Nc2ccc4c(c2)OCO4)O3)cc1`, `C[C@H]1CN([C@@H](C)CO)C(=O)c2cc(NS(=O)(=O)c3ccc(F)cc3)ccc2O[C@H]1CN(C)CC1CC1` is higher in caspase activation: 0.103% for the first, 1.58% for the second.

First: COc1cc(C2c3c(cc(OC)c(O)c3OC)CC(CO[C@@H]3O[C@H](CO)[C@@H](O)[C@H](O)[C@H]3O)C2CO)cc(OC)c1O (stereo partly specified)
Second: O=C(/C=C/c1ccccc1)c1ccc(O[C@@H]2O[C@H](CO)[C@@H](O)[C@H](O)[C@H]2O)cc1O
The caspase activation of the first is lower: -0.412% for the first, -0.127% for the second.

Going from `O=C(/C=C/c1ccccc1)NCCCCNCCCNC(=O)/C=C/c1ccccc1` to `O=C(O)CCCC=C(c1ccccc1)c1ccccc1`, the caspase activation falls from -0.0105% to -0.527%.

Going from `c1ccc(CSc2ccc(-c3ccncc3)nn2)cc1` to `c1ccc(-c2nc3ccccc3o2)cc1`, the caspase activation falls from 0.0365% to -5.88%.

Going from `C[C@@H]1CN([C@H](C)CO)C(=O)c2cc(NC(=O)C3CCCCC3)ccc2O[C@@H]1CN(C)CC1CCCCC1` to `C[C@@H]1CN([C@@H](C)CO)C(=O)c2cc(NS(=O)(=O)c3ccccc3)ccc2O[C@H]1CN(C)CC1CC1`, the caspase activation falls from 0.287% to -0.166%.

First: CC(=C\c1ccccc1)/C(C)=N/O
Second: Cc1ccccc1N=C(N)N=C(N)N
The caspase activation of the first is higher: 0.142% for the first, 0.116% for the second.

Compared with `Oc1c(Cl)cc(Cl)cc1C1Nc2cc(C(F)(F)F)ccc2-n2cccc21` (stereo unspecified), `FC(F)(F)c1ccnc(Oc2ccc(C3=NCCS3)cc2)c1` is lower in caspase activation: -0.566% for the first, -5.95% for the second.

Compared with `CCCNC(=O)c1ccc2c(c1)N(Cc1ccc(F)cc1)CCS2`, `O=C(COc1cccc(NC(=O)c2ccccc2)c1)NCCOc1ccccc1` is higher in caspase activation: -0.988% for the first, -0.0599% for the second.

First: C[C@H](CO)N1C[C@H](C)[C@H](CN(C)S(=O)(=O)c2cn(C)cn2)Oc2ccc(NS(=O)(=O)c3ccccc3)cc2C1=O
Second: OCCN1N=C2c3ccccc3CCC2C1c1ccccc1Cl (stereo unspecified)
The caspase activation of the first is lower: 0.0901% for the first, 0.231% for the second.

First: O=C1c2ccccc2C(=O)C1c1cc(=O)[nH]c2c1ccc1ccccc12
Second: COc1ccc(N/C(N)=N/c2nc(CSc3nc4ccccc4s3)cc(=O)[nH]2)cc1
The caspase activation of the first is higher: -0.299% for the first, -0.646% for the second.

First: CCOC(=O)c1c(C)n(O)c2ccc3nonc3c12
Second: CCN(CCCn1c(=S)[nH]c2cc3c(cc2c1=O)OCO3)c1cccc(C)c1
The caspase activation of the first is lower: -0.716% for the first, 0.124% for the second.

Compared with `CCSC1=C(C#N)C(=O)NCS1`, `CCC(C)NC(=O)Nc1ccc(C)c(Cl)c1` (stereo unspecified) is lower in caspase activation: 0.116% for the first, -1.99% for the second.

Going from `O=c1c2ccccc2nc(SCc2cccc(F)c2)n1C1CC1` to `OC(c1nc2ccccc2[nH]1)C(O)C(O)C(O)c1nc2ccccc2[nH]1` (stereo unspecified), the caspase activation rises from -0.676% to 0.0552%.

First: CCN(CC)C(=S)SCc1nc(N)nc(Nc2ccccc2)n1
Second: NC(=S)c1nc(-c2ccccc2)oc1N
The caspase activation of the first is higher: 0.133% for the first, -1.84% for the second.

Going from `O=C(Sc1ccc(Oc2ccc(SC(=O)c3ccco3)cc2)cc1)c1ccco1` to `Nc1c(C(=O)N2CCCCC2)sc2nc3c(cc12)CCC3`, the caspase activation falls from 1.99% to -1.2%.

With `Cc1ccc(-c2nn(C(C)(C)C)c3ncnc(N)c23)cc1` the caspase activation was 11.3% (active).
In the case of `CC[C@H]1CN2CCc3cc(OC)c(OC)cc3[C@@H]2C[C@@H]1C[C@H]1NCCc2cc(OC)c(OC)cc21`, the caspase activation was 18.2% (active).
In the case of `O=C(Nc1cccc(-c2nc3ccccc3o2)c1)c1ccc(Br)cc1`, the caspase activation was 14.9% (active).
In the case of `O=C(Nc1cccc(-c2nc3ccccc3o2)c1)c1cccc(OCc2ccccc2)c1`, the caspase activation was 34% (active).

From PubChem BioAssay AID2241 (Broad Institute, 2010)
